# In PubChem BioAssay:
# “And” between values parts separate entries of the source, which are not always exact repeats. Equal entries are not always repeated. The source made the active and inactive calls.
# Key:
# [1] = E. coli DRC41 culture turbidity changes, primary screen, E. coli filamentation inducer project, strain DRC41, OD650, 48 h (AID 1152);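 note: E. coli MC1000 strain DRC41 lacking acrAB efflux pump and sulA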; settings: E. coli DRC41 (acrAB sulA), higher = more signal, called active from +8 up or from −8 down
# [2] = small-molecule binders of probe aLefty1, primary screen, biochemical, small-molecule microarray, 635/667 nm fluorescence (AID 1153); settings: higher = more signal;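 note: score merges spot fluorescence with signal-to-noise ratio from the scanned slide images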
# [3] = PSAC antagonists in infected red cells, primary screen, cell-based, P. falciparum Indochina, OD700, 1 h (AID 1154); settings: P. falciparum Indochina infected RBC osmotic lysis, higher = more signal, called active from +8 up or from −8 down
# [4] = PSAC antagonists in infected red cells, primary screen, cell-based, P. falciparum Indochina, OD700, 2 h (AID 1155);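 note: lysis reports solute entry through the parasite surface anion channel PSAC; channel blockers reduce lysis of infected cells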; settings: P. falciparum Indochina infected erythrocytes, osmotic lysis OD700; higher = more signal, called active from +8 up or from −8 down
# [5] = osmotic lysis modulators in infected erythrocytes, primary screen, PSAC antagonist project, cell-based, P. falciparum Indochina, OD700, 3 h (AID 1156); settings: higher = more signal, called active from +8 up or from −8 down
# [6] = PSAC antagonists in infected red cells, primary screen, cell-based, P. falciparum Indochina, OD700, 18 h (AID 1157); settings: P. falciparum Indochina infected erythrocytes, osmotic lysis OD700, 18 h; higher = more signal, called active from +8 up or from −8 down
# [7] = modulators of S6 phosphorylation in cells, primary screen, cell-based, A549, cytoblot, luminescence, serum-stimulated (AID 1158); settings: A549 phospho-S6 cytoblot, 5 h, higher = more signal;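 note: serum-stimulated A549 lung adenocarcinoma cells; signal is phosphorylated S6 detected by cytoblot immunostaining with HRP secondary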
# [8] = biological target: NADPH oxidase 2 (Homo sapiens) (UniProt P04839); experiment: NOX2-dependent H2O2 signal modulators, primary screen, NOX inhibitor project, cell-based, HEK293-NOX2, PMA-stimulated, Amplex Red fluorescence (AID 1159); settings: 45 min, higher = more signal, called active from +8 up or from −8 down; note: test concentration not given here
# Chain of NADPH oxidase 2 (Homo sapiens) (P04839 whole entry, looked up): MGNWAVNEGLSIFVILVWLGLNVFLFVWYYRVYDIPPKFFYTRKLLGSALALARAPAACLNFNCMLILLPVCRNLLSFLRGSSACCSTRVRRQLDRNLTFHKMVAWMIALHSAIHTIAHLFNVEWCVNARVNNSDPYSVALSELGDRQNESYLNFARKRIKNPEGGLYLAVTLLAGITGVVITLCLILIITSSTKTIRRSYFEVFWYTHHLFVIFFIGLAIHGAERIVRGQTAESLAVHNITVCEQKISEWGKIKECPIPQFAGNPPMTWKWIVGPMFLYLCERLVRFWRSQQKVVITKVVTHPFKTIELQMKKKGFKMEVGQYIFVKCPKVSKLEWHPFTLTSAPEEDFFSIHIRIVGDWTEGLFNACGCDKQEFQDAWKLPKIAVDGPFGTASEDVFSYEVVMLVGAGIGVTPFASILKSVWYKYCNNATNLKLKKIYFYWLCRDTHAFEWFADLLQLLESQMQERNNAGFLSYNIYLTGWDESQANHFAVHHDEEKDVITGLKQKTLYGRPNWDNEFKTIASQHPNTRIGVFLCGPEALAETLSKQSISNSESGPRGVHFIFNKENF
# [9] = biological target: NADPH oxidase 4 (Homo sapiens) (UniProt Q9NPH5); experiment: NOX4-dependent H2O2 signal modulators, primary screen, NOX inhibitor project, cell-based, HEK293-NOX4, tetracycline-induced, Amplex Red fluorescence (AID 1160); settings: 45 min, higher = more signal, called active from +8 up or from −8 down
# Chain of NADPH oxidase 4 (Homo sapiens) (Q9NPH5 whole entry, looked up): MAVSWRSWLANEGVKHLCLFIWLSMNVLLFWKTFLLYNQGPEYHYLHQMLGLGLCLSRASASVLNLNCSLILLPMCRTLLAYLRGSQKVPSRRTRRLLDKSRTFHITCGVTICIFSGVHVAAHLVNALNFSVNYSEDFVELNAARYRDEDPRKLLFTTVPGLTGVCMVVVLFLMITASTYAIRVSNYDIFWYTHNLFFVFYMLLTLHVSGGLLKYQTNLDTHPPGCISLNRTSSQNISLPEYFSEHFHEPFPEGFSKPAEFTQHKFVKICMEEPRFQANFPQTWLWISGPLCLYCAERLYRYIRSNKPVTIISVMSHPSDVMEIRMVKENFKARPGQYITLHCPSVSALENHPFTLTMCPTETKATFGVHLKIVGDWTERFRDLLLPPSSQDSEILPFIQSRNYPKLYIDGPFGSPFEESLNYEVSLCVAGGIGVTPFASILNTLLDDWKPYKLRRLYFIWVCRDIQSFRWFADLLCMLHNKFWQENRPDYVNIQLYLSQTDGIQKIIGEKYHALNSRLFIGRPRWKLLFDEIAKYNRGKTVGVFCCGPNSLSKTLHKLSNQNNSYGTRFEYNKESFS
# [10] = biological target: NADPH oxidase 5 (Homo sapiens) (UniProt Q96PH1); experiment: NOX5-dependent H2O2 signal modulators, primary screen, NOX inhibitor project, cell-based, HEK293-NOX5, Amplex Red fluorescence (AID 1161); settings: HEK293-NOX5, ionomycin, 45 min, higher = more signal
# Chain of NADPH oxidase 5 (Homo sapiens) (Q96PH1 whole entry, looked up): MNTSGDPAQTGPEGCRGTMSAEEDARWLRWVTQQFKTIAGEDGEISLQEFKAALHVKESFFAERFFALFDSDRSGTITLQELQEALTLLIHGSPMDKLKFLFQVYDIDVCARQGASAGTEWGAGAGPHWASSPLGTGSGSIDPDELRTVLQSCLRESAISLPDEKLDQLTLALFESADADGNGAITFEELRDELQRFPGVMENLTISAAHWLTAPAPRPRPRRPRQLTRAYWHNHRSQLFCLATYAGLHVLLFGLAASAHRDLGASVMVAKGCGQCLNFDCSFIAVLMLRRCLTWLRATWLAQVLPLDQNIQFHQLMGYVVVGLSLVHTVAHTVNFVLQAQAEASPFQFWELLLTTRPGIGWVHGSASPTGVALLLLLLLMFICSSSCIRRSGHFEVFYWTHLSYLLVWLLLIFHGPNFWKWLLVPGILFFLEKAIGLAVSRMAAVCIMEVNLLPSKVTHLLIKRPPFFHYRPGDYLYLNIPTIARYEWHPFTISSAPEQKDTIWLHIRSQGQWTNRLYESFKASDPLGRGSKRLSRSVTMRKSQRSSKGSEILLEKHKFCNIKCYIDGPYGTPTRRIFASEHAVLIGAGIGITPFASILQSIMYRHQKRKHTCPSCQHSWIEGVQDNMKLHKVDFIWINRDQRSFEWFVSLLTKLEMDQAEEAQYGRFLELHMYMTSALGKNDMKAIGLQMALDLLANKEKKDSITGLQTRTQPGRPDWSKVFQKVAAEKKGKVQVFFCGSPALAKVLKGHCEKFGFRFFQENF
# [11] = A549 cell viability effects, profiling panel, calcein-AM fluorescence, 48 h, basal (AID 1162); settings: higher = more signal; note: test concentration not given here
# [12] = adipocyte viability effects, profiling panel, cell-based, 3T3-L1 adipocytes, calcein-AM fluorescence, 48 h, basal (AID 1163); settings: 3T3-L1 adipocytes viability, higher = more signal; note: test concentration not given here
# [13] = HepG2 cell viability effects, profiling panel, calcein-AM fluorescence, 48 h, basal (AID 1164); settings: higher = more signal; note: test concentration not given here
# [14] = MM1S cell viability effects, profiling panel, calcein-AM fluorescence, 48 h, basal (AID 1165); settings: higher = more signal;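 note: viability of MM1S multiple myeloma cells under basal unstimulated conditions; test concentration not given here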
# [15] = basal RPMI8226 viability, no added stimulus, profiling panel, cell-based, calcein-AM fluorescence, 48 h, PK04 Diversity Set (AID 1166); settings: RPMI8226 myeloma viability, higher = more signal;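 note: cells grown under basal conditions without added stimulus; test concentration not given here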
# [16] = basal HepG2 mitochondrial membrane potential changes, profiling panel, cell-based, JC-1 fluorescence, 24 h, 100 nL compound (AID 1167); settings: higher = more signal; note: test concentration not given here
# [17] = basal 3T3-L1 adipocyte mitochondrial potential changes, profiling panel, cell-based, JC-1 fluorescence, 3T3-L1 adipocytes, 24 h, 100 nL compound (AID 1168); settings: JC-1 mitochondrial fluorescence, higher = more signal, called active from +8 up or from −8 down; note: test concentration not given here
# [18] = basal RPMI8226 mitochondrial membrane potential changes, profiling panel, cell-based, JC-1 fluorescence, 24 h, 100 nL compound (AID 1169); settings: RPMI8226 myeloma, JC-1 mitochondrial potential fluorescence, higher = more signal; note: test concentration not given here
# [19] = basal MM1S mitochondrial membrane potential changes, profiling panel, cell-based, JC-1 fluorescence, 24 h, 100 nL compound (AID 1170); settings: higher = more signal; note: test concentration not given here
# [20] = A549 lung cancer cell viability effects, profiling panel, resazurin fluorescence, 24 h, PK04 Diversity Set (AID 1171); settings: higher = more signal, called active from +8 up or from −8 down; note: test concentration not given here
SMILES,z-score [1],composite z-score [2],z-score [3],z-score [4],z-score [5],z-score [6],z-score [7],z-score [8],z-score [9],z-score [10],z-score [11],z-score [12],z-score [13],z-score [14],z-score [15],z-score [16],z-score [17],z-score [18],z-score [19],z-score [20]
Cc1ccc(S(=O)(=O)N[C@@H]2COC(=O)CC=C[C@@H](C)[C@@H]3C=C[C@H](O)[C@@H](COC(=O)CC=C[C@H]2C)O3)cc1,-0.134 (inactive) and -0.835 (inactive),-0.217 and 0.0658,-0.178 (inactive) and -0.723 (inactive),-0.377 (inactive) and -1.3 (inactive),-0.603 (inactive) and 1.03 (inactive),0.035 (inactive) and -1.47 (inactive),0.116 and 1.08,-2.15 (inactive) and -1.22 (inactive),0.427 (inactive) and -1.36 (inactive),0.353 and -2.6,0.616 and -0.418,-0.347 and -0.476,0.664 and -1.95,0.0847 and -1.25,0.0913 and -0.776,-0.0139 and 0.344,-0.0698 (inactive) and 0.134 (inactive),-0.858 and 1.11,1.32 and -1.69,0.0086 (inactive) and 0.658 (inactive)
C[N+](C)(C)CCCCCCNC(=O)[C@H]1C[C@H]2C(=O)N[C@@H](CCCC[N+](C)(C)C)C(=O)N2[C@H]1c1cccc(OCCO)c1,1.06 (inactive) and -0.391 (inactive),0.212 and 1.06,3.2 (inactive) and 3.03 (inactive),1.03 (inactive) and 1.07 (inactive),0.0478 (inactive) and -2.4 (inactive),0.448 (inactive) and 0.301 (inactive),-0.0981 and -0.617,-0.142 (inactive) and -0.0849 (inactive),0.566 (inactive) and 0.746 (inactive),0.749 and 0.86,0.47 and -0.453,-0.32 and -0.34,0.427 and -0.245,0.0606 and -0.353,0.366 and 0.635,-0.112 and -1.53,0.418 (inactive) and 0.566 (inactive),-0.192 and 0.231,-0.644 and -0.272,-0.154 (inactive) and -0.311 (inactive)
CC(C)OC(=O)C=C1C[C@@H](c2ccccc2)O[C@@H](c2ccccc2)O1,0.676 (inactive) and 0.585 (inactive),-0.0984 and 0.149,15.2 (active) and 23.2 (active),1.94 (inactive) and 5.46 (inactive),0.369 (inactive),1.03 (inactive) and 1.37 (inactive),-0.104 and -0.0136,-0.124 (inactive) and -0.0606 (inactive),-0.00431 (inactive) and -1.01 (inactive),-0.39 and -0.392,0.604 and -0.204,0.211 and 0.24,1.57 and 0.805,-1.8 and -3.29,-0.192 and -1.79,1.06 and -0.0936,0.383 (inactive) and 1.71 (inactive),-0.374 and -0.422,-2.57 and -3.36,1.28 (inactive) and 0.255 (inactive)
C=C[C@@H](OC)[C@H](O)c1ccc(O)c(F)c1,0.0737 (inactive) and 1.88 (inactive),-0.284 and -0.196,0.268 (inactive) and -0.347 (inactive),-0.132 (inactive) and -0.266 (inactive),-0.387 (inactive) and -0.924 (inactive),0.426 (inactive) and -1.02 (inactive),-0.422 and 1.68,0.203 (inactive) and -0.689 (inactive),-1.69 (inactive) and -0.842 (inactive),-1.64 and -1.95,0.29 and -0.115,-0.625 and 0.478,-0.232 and 0.531,0.204 and 0.115,0.296 and 1.08,-0.242 and 0.559,0.0698 (inactive) and -0.132 (inactive),0.498 and -0.363,0.724 and -0.819,-0.0191 (inactive) and -0.71 (inactive)
C=CCN(CCCCC)C(=O)C(c1cccs1)N(CCOCCO)C(=O)/C=C\C(=O)O (stereo not given),1.53 (inactive) and 1.77 (inactive),-1.26 and -0.239,1.03 (inactive) and 0.0763 (inactive),-1.53 (inactive) and -1.1 (inactive),-0.772 (inactive) and -1.06 (inactive),-1.88 (inactive) and -1.64 (inactive),1.27 and 0.842,-0.224 (inactive) and 0.208 (inactive),-0.617 (inactive) and -0.64 (inactive),-0.366 and 0.183,0.457 and 0.414,0.314 and -0.158,0.341 and 0.976,1.85 and 1.71,0.025 and 0.586,0.69 and -0.139,1.03 (inactive) and 0.45 (inactive),0.0935 and -0.719,-0.512 and 0.0846,-0.186 (inactive) and -0.954 (inactive)
C=C[C@@H](C)[C@@H](O)c1ccc(O)c2ccccc12,-0.433 (inactive) and 0.891 (inactive),-0.194 and -0.0851,0.837 (inactive) and 2.36 (inactive),-0.0805 (inactive) and 0.389 (inactive),-0.718 (inactive) and 0.0336 (inactive),0.205 (inactive) and 1.19 (inactive),-0.565 and 0.273,-5.58 (inactive) and -5.73 (inactive),-0.616 (inactive) and -1.33 (inactive),1.95 and 1.31,0.799 and -0.778,-0.468 and 0.56,-0.165 and -1.36,-2.83 and -2.76,-1.07 and -1.45,-2.11 and -2.44,-0.672 (inactive) and -0.253 (inactive),-0.994 and -0.39,-1.51 and -1.39,-0.852 (inactive) and -0.3 (inactive)
